Shown are actives, neighbours in structure and some others; about 3.3% of the full set was active somewhere.
PriA SSB inh: inhibitors of Klebsiella pneumoniae PriA binding to SSB C-terminal tail, primary screen, biochemical, AlphaScreen. PriA–SSB C-terminal tail interaction (Klebsiella pneumoniae). AlphaScreen SSBct-PriA binding, biotinylated peptide. inhibition, % at 33 µM. 0.6% of 430,000 active. AID 1272365, 2023; in the data active = inhibition mostly above about 37%, no sharp cut-off; inactive = mostly below about 20%;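 also: plate controls were negative control peptide for no effect and reference peptide for full effect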
Anthrax LF inh2: Bacillus anthracis LF protease inhibitors, primary screen, biochemical, multiplex microsphere, MLPCN library | AID 588501, 2011 | inhibition, % at 10 µM | Lethal factor (Bacillus anthracis), P15917 | 0.12% of 360,000 active | multiplex microsphere protease cleavage assay; also: plate controls were buffer without enzyme for full effect and enzyme alone for no effect
BoNT F protease: BoNT/F light chain protease inhibitors, primary screen, biochemical, flow cytometry, MLPCN library. Botulinum neurotoxin type F light chain protease (Clostridium botulinum). Multiplex microsphere protease cleavage assay. inhibition, % at 10 µM. 0.22% of 360,000 active. AID 588497, 2011; in the data active = inhibition above about 35%, passing the limit was not always enough; inconclusive = no clear call, values can overlap the other calls; also: plate controls were buffer without enzyme for full effect and enzyme alone for no effect
Bead autofluor: counter-screen for toxin protease inhibitors: compound fluorescence; compound autofluorescence counterscreen, microsphere flow cytometry; active compounds read high; 3.1% of 360,000 active; fluorescence intensity (test concentration not listed); in the data active = fluorescence intensity above about 16000; inconclusive = no clear call, values can overlap the other calls
BoNT-A LC inh2: BoNT/A light chain protease inhibitors, primary screen, biochemical, flow cytometry, MLPCN library. Botulinum neurotoxin type A light chain protease (Clostridium botulinum A str. ATCC 3502). multiplex microsphere protease substrate cleavage. inhibition, % at 10 µM. 0.17% of 360,000 active. AID 588499, 2011; also: plate controls were buffer without enzyme for full effect and enzyme alone for no effect
MazEF act: activators of E. coli MazEF toxin-antitoxin RNase, primary screen, biochemical, fluorescence, uHTS; Endoribonuclease toxin MazF (Escherichia coli (strain K12)), P0AE70; FAM/BHQ RNA-DNA oligo cleavage fluorescence, 5 h; activation, % at 20 µM; 0.32% of 350,000 active; in the data active = activation above about 50%
Target sequence (P0AE70 whole entry, looked up): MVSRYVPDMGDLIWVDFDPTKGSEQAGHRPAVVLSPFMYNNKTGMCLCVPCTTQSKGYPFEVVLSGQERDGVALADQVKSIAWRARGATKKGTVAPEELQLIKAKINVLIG
Active calls of the source: *; i = inactive; ? = inconclusive; . = no result shown. Rule as the data show it, unless noted: active = inhibition above about 30%; inconclusive = no clear call, values can overlap the other calls; inactive = below that.

SMILES	PriA SSB inh	Anthrax LF inh2	BoNT F protease	Bead autofluor	BoNT-A LC inh2	MazEF act
COCCNC(=O)CN1CCC(NC(=O)Nc2ccc(C(F)(F)F)cc2)CC1	-11	-3	-5	23251*	-1	11
CCCN1CCCc2cc(CCNS(=O)(=O)Cc3ccc(F)cc3)ccc21	77*	.	.	.	.	.
O=C(Cn1nc(C(F)(F)F)c2c1CCCC2)Nc1ccc2c(c1)OCO2	-15	-4	-4	21133*	-1	-2
CCC(C(=O)N1CCC2(CC1)OCCO2)c1ccccc1 (configuration not stated)	-11	-2	1	16484*	?	-8
Cc1cccc(-c2noc(CCC(=O)NCC3CCCO3)n2)c1 (configuration not stated)	0	1	-1	23287*	0	4
CCCOc1ccc(NCC(=O)Nc2ccc(C)cc2C)cc1	10	?	i	?	-186	1
COc1ccc(OC)c(C2C3=C(COC3=O)Nc3cc4c(cc32)OCO4)c1 (configuration not stated)	-3	-9	7	19754*	6	7
COC(=O)c1ccccc1NC(=S)NC(=O)COc1ccccc1Cl	-3	-6	-6	20710*	?	42
COc1ccc(C(=O)Oc2cccc3cccnc23)cc1[N+](=O)[O-]	0	0	6	2489	-1	2
CS(=O)(=O)N1N=C(c2ccc3nccnc3c2)CC1c1ccccc1 (configuration not stated)	-7	0	1	24132*	1	5
CC(=O)Nc1ccc(S(=O)(=O)N2CCC[C@H](Cc3nc(-c4cnccn4)no3)C2)cc1	-7	.	.	.	.	.
COCCOC(=O)c1c(C)oc2ccc(OCc3ccccc3)cc12	-67	-2	-6	1911	0	0
O=C(Nc1nc(C(=O)Nc2cccc3ncccc23)co1)c1ccncc1	1	.	.	.	.	.
Cc1ccc2cc3c(N)c(C(=O)Nc4c(C)[nH]c(=O)[nH]c4=O)sc3nc2c1	-14	9	2	6869	9	205*
COc1cc(OC)cc(C(=O)N(CN2CCCC2=O)c2ccccc2OC)c1	-8	0	-14	18589*	-6	1
COC(CNC(=O)c1ccc2c(c1)nc(C)n2-c1ccc(F)c(F)c1)OC	-5	-2	5	22581*	1	5
O=C(c1cc2nc(-c3ccccc3)cc(C(F)(F)F)n2n1)N1CCOCC1	-9	-4	1	21930*	2	8
Cc1ccc(S(=O)(=O)N2CCCC2C(=O)N(C)Cc2cccs2)cc1 (configuration not stated)	-11	0	1	19722*	?	3
CCOC(=O)CSc1nc2c(sc(=S)n2Cc2ccco2)c(=O)n1-c1ccccc1	4	-2	4	11224	0	0
Cc1nn2c(nc1=O)NNC2(C)C(C)(C)C (configuration not stated)	-7	-11	-6	5852	-1	1
CCOC(=O)N1CCN(C(=O)c2ccc(NS(C)(=O)=O)cc2)CC1	-4	-3	1	16339*	0	9
Cc1ccccc1NC(=O)Cn1cccc1	2	-2	-1	10489	0	5
CCOc1ccc(NC(=O)CC2C(=O)N(c3ccccc3)C(=S)N2Cc2ccccn2)cc1 (configuration not stated)	-2	-2	-5	9610	-1	2
COc1ccc(OC)c(COCC(O)CN2CCN(c3cc(Cl)ccc3C)CC2)c1 (configuration not stated)	21	.	.	.	.	.
Nc1c(-c2ccccc2)cnn1-c1cccc([N+](=O)[O-])c1	6	-5	-1	17591*	-2	-1
SMILES	PriA SSB inh	Anthrax LF inh2	BoNT F protease	Bead autofluor	BoNT-A LC inh2	MazEF act
CCC(C)NC(=O)CCC(=O)Nc1ccc2nc(N3CCOCC3)cc(C)c2c1 (configuration not stated)	-7	-2	6	2804	1	2
Cc1ccc(Cl)cc1NC(=O)c1cccc(OC(F)F)c1	-9	-4	5	20132*	8	2
CCOc1ccccc1-c1nc(CSc2nc3ccccc3c(=O)n2Cc2ccco2)c(C)o1	-13	.	.	.	.	.
COC(=O)c1ccc(C(=O)O)nc1	-9	-10	1	6405	-1	7
CC(C)CNC(=O)Cc1csc2nc(-c3ccccc3)cn12	-19	.	.	.	.	.
Cc1ccccc1NC(=S)N/N=C/c1ccc(O)cc1O	.	-4	-3	3734	-1	8
Cc1ccc(/C=C2\SC(=S)N(CCC(=O)Nc3cccnc3)C2=O)cc1	8	-1	4	5183	0	82*
COc1ccc(NC(=O)Cn2nc(C(F)(F)F)c3c2CCCC3)cc1OC	-5	-2	-7	22117*	?	-2
Cc1c(C=NN=C2CCC3C4CCc5cc(O)ccc5C4CCC23C)cnn1C (configuration not stated)	-12	.	.	.	.	.
O=C(c1ccc(S(=O)(=O)N2CCOCC2)cc1)N1CCN(c2cccc(Cl)c2)CC1	-10	-5	-4	24247*	-3	0
Cc1cc(C)c(C#N)c(OCC(=O)c2ccc(Br)cc2)n1	-14	1	0	23283*	?	-2
CCCc1cc(=O)[nH]c2nnc(SCC(=O)OCc3ccccc3)n12	-7	.	.	.	.	.
CC(C)(C)OC(=O)CN(c1cccc(Cl)c1)S(=O)(=O)c1cccn2cnnc12	-19	.	.	.	.	.
c1ccc(Cn2nnc3c(N4CCC5(CC4)OCCO5)ncnc32)cc1	-12	-4	1	3246	0	-4
Cn1c(SCC(=O)N2CCN(c3cccc(Cl)c3)CC2)nnc1-c1ccncc1	-19	0	-2	22921*	-1	4
O=[N+]([O-])c1ccccc1C=NN1CCN(c2ccccn2)CC1	39*	.	.	.	.	.
O=c1c2ccccc2sn1-c1cc(S(=O)(=O)N2CCOCC2)ccc1N1CCCC1	-19	-8	3	20573*	?	-18
COc1ccc(N2CC(NC(=O)/C=C\c3ccc([N+](=O)[O-])cc3)CC2=O)cc1 (configuration not stated)	0	.	.	.	.	.
CCOC(=O)CSc1nc2c(sc(=S)n2-c2ccccc2OC)c(=O)n1Cc1ccco1	9	-3	-5	16526*	-1	-1
O=C(Cc1cccs1)Nc1nnc(-c2cc(Cl)sc2Cl)o1	-9	.	.	.	.	.
CCN(CC)C(=O)CSc1nnc(-c2ccncc2)n1N	-11	-2	2	16267*	0	3
O=C(c1ccc(N2CCOCC2)c([N+](=O)[O-])c1)N1CCN(c2ccccc2)CC1	-1	-5	0	2853	0	-6
Cc1ccc(S(=O)(=O)NCCOCCNS(=O)(=O)c2ccc(C)cc2)cc1	7	2	0	16362*	0	-1
CCc1ccc2[nH]c(=O)c(CN(CCN3CCCC3)C(=O)NC3CCCCC3)cc2c1	-21	1	1	8319	0	7
O=C(CSc1ncnc2c1oc1ccccc12)Nc1ccc(Cl)c(Cl)c1	-14	.	.	.	.	.
CCOc1nc(-c2ccc(OC)cc2)ccc1-c1noc(-c2ccncc2)n1	-13	-2	0	23147*	?	12
CC(=O)Nc1ccc(S(=O)(=O)Nc2cccc(-c3nc4ccccc4o3)c2)cc1	3	0	-6	6567	2	1

Bioassay records deposited in PubChem BioAssay by several laboratories.
